Assay outcomes: PubChem, several laboratories
Most compounds without a hit are left out; they make up all but 3.2% or so of the library.
SKN-1 inh = C. elegans SKN-1 inhibition; C. elegans VP596 Pgst-4::GFP/RFP ratio, acrylamide-induced, 24 h; inhibition, % at 21.8 µM; actives 0.49% (n = 360,000);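 active means interference check ratio from 0.5 to 1.5 plus GFP to RFP signal ratio inhibition reaching or exceeding a fixed threshold, cut at about 30% in these data, passing the limit was not always enough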
MEKK2 WT-MEK5 = raises or lowers MEK5 binding to wildtype human MEKK2 PB1 domain; actives 1.1% (n = 290,000); Q9Y2U5; binding response (% of control), % at 10 µM; bead flow cytometry, Alexa488-MEK5 binding to MEKK2 WT; actives lie on both sides; in the data active means binding response below about 67% or above about 130%
NRP1-CendR mod = NRP-1/CendR interaction modulation; O14786; FAM-RPARPAR peptide binding to NRP-1, fluorescence polarization; inhibition, % at 25 µM; actives 0.85% (n = 360,000);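 active means inhibition or corrected inhibition above about 18%, plus a signal ratio from 0.5 to 1.5, limit read from the data, passing the limit was not always enough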
MEKK2 mut-MEK5 = signal of MEK5 binding to mutant human MEKK2 PB1 domain | bead flow cytometry, Alexa488-MEK5 binding to MEKK2 mutant | percent response, % at 10 µM | actives 0.35% (n = 290,000) | AID 1530; in the data active means percent response above about 24%, passing the limit was not always enough
MEKK3 PB1 HTS = raises or lowers MEK5 binding to the human MEKK3 PB1 domain | Q99759 | binding response (% of control), % at 10 µM | bead-based flow cytometry, Alexa488-MEK5 binding to MEKK3; actives lie on both sides; 0 = blocked by unlabeled MEK5, 100 = vehicle | AID 1529 | actives 1.4% (n = 290,000);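 active means binding response more than 3 SD above or below the average of its plate-row segment, actives on both sides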;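 further: Alexa488 bead fluorescence after subtracting the streptavidin-only scavenger bead signal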
Target sequence (Q99759 whole entry, looked up, the tested form may be a part): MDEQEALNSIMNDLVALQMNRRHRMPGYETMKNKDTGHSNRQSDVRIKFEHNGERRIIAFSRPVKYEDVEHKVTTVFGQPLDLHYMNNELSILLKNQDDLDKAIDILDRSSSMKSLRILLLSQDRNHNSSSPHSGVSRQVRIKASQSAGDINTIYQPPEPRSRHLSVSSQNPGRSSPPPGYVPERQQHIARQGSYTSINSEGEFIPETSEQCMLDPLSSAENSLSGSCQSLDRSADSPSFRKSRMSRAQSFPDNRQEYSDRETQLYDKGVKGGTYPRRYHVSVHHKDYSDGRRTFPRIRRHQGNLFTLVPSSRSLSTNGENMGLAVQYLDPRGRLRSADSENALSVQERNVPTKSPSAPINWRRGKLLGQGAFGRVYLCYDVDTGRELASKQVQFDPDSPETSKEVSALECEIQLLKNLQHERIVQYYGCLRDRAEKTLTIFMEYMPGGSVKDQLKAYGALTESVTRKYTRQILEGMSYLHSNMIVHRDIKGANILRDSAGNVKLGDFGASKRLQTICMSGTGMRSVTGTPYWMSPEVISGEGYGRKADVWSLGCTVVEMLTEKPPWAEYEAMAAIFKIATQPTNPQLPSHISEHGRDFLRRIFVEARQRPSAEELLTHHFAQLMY
MEKK2wt confirm = raises or lowers MEK5 binding to wildtype human MEKK2, retest; actives 2.4% (n = 5,900); bead flow cytometry, Alexa488-MEK5 binding to MEKK2 WT; actives lie on both sides; binding response (% of control), % at 10 µM; shares compounds with MEKK3 PB1 HTS; in the data active means binding response below about 16% or above about 210%; inactive means in between
MEKK2mut-MEK5 = signal of MEK5 binding to mutant human MEKK2, retest. shares compounds with MEKK3 PB1 HTS. bead flow cytometry, Alexa488-MEK5 binding to MEKK2 mutant. percent response, % at 10 µM. actives 2% (n = 5,900); in the data active means percent response mostly above about 71%, no sharp cut-off; inactive means mostly below about 38%;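 further: higher means compound restores mutant binding toward wildtype level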
MEKK3-MEK5 inh = confirmation of inhibitors of MEK5 binding to human MEKK3; bead flow cytometry, Alexa488-MEK5 binding to MEKK3; active compounds read low; AID 1894; shares compounds with MEKK3 PB1 HTS; actives 1.8% (n = 5,900); binding response (% of control), % at 10 µM;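 active means binding response below 72% of control, or above a set upper limit, though filed actives all read lower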;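 further: 100% = DMSO only wells and 0% = binding blocked by excess unlabeled MEK5; lower values mean stronger disruption of MEK5 binding to MEKK3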
Starred values were filed as active, the others as inactive; nt = no result shown; [ ] = another dose, or the depositor's remark.

SMILES | SKN-1 inh | MEKK2 WT-MEK5 | NRP1-CendR mod | MEKK2 mut-MEK5 | MEKK3 PB1 HTS | MEKK2wt confirm | MEKK2mut-MEK5 | MEKK3-MEK5 inh
COc1ccc(-c2cc3ccccc3n2CC(O)CN2CCC(C)CC2)cc1 (stereo not drawn) | -6 | 149* | -2 | 16 | 99 | 152 | 34 | 107
CSc1ccc2c(c1)N(CCC1CCCCN1C)c1ccccc1S2 (stereo not drawn) | 6 | 176* | 4 | 16 | 76 | 191 | 64 | 116
CCCCCCN1C[C@H](O)[C@@H](n2cc(C3CC3)nn2)C[C@@H]1c1ccccc1 | -1 | nt | -10 | nt | nt | nt | nt | nt
CCCCN1C(=O)C(CC(=O)NCc2cccc3ccccc23)CC(C(=O)N(C)C)=C1C (stereo not drawn) | -1 | nt | -5 | nt | nt | nt | nt | nt
O=C(Nc1nnc(-c2ccco2)o1)c1cccc(N2C(=O)CCC2=O)c1 | 7 | 117 | 1 | 4 | 129* | 102 | -5 | 100
N#Cc1ccc(/C=N/NC(=O)c2ccccc2F)cc1 | 7 | 140* | -1 | 47 | 115 | 101 | -1 | 102
CCc1ccc(OCC(O)CN2CCC(CN3C(=O)c4cccc5cccc(c45)C3=O)CC2)cc1 (stereo not drawn) | -10 | 148* | -6 | 1 | 118 | 199 | 43 | 108
CNc1nc2ccccc2n1/N=C/c1cccc(OC)c1OC | -1 | 108 | 10 | 9 | 103 | nt | nt | nt
O=C(C(=O)N1CCc2ccccc2C1)c1cn(CC(=O)N2CCCC2)c2ccccc12 | 4 | 110 | -20 | 2 | 131* | 101 | 2 | 103
N#Cc1cccc(NC(=O)c2cc(C3CCCCN3C(=O)c3ccc4c(c3)CCO4)on2)c1 (stereo not drawn) | 7 | nt | -4 | nt | nt | nt | nt | nt
COCCNC(=O)c1c(NC(=O)c2nc(SC)ncc2Cl)sc2c1CCCC2 | -4 | 82 | -14 | -10 | 82*[inhibitor] | 106 | 4 | 104
COc1cccc(NC(=O)CN(C)C(=O)c2ccc(NC(=O)CC3SC(N4CCCC4)=NC3=O)cc2)c1 (stereo not drawn) | -9 | nt | -2 | nt | nt | nt | nt | nt
CC1CCCN(C(=O)COC(=O)C2=COCCO2)C1 (stereo not drawn) | -1 | nt | -4 | nt | nt | nt | nt | nt
COc1cc(/C=N/NC(=O)Cc2csc(C)n2)ccc1OCC(C)C | -1 | 95 | 7 | -7 | 97 | nt | nt | nt
O=C(Nc1c(-c2ccccc2)[nH][nH]c1=O)c1ccco1 | 9 | nt | -2 | nt | nt | nt | nt | nt
CN(CC(=O)Nc1ccccc1Cl)CC(=O)c1c(N)n(Cc2ccccc2)c(=O)n(C)c1=O | 11 | nt | -16 | nt | nt | nt | nt | nt
Cc1noc(/C=C/c2ccc(-c3ccccc3Cl)o2)c1[N+](=O)[O-] | 75 | 117 | -56 | 92* | 102 | 55 | -18 | 54*
COc1ccc(C(CC(=O)O)NC(=O)c2ccco2)cc1 (stereo not drawn) | 3 | 99 | 18 | -1 | 102 | nt | nt | nt
O=C(NC1CCCCC1)C(c1cccc2ccccc12)n1c(=O)c(-c2ccco2)nc2ccccc21 (stereo not drawn) | 6 | nt | -72 | nt | nt | nt | nt | nt
CCc1nc2c(OCc3ccc(C(F)(F)F)cc3)cccn2c1N(C)C(C)=O | 4 | nt | -4 | nt | nt | nt | nt | nt
C=CCN1C(=O)/C(=C2/Sc3ccccc3N2CCCS(=O)(=O)O)SC1=S | 7 | 96 | -35 | -7 | 94 | nt | nt | nt
Cc1ccc(CC(=O)NNC(=O)c2cccs2)cc1C | 10 | nt | -8 | nt | nt | nt | nt | nt
Cc1ccc(S(=O)(=O)N2CCC(C(=O)NCCCN3CCCCCC3)CC2)cc1 | 12 | 160* | 9 | 25 | 102 | 179 | 48 | 111
Cc1cccc(C)c1NC(=O)C(c1ccncc1)N1CCN(CCN(C)C)CC1 (stereo not drawn) | 23 | nt | 11 | nt | nt | nt | nt | nt
Cc1cc(C)cc(N(C(=O)C2CCCC2)C2C=CS(=O)(=O)C2)c1 (stereo not drawn) | 9 | 78 | -5 | -13 | 76*[inhibitor] | 105 | 7 | 106
SMILES | SKN-1 inh | MEKK2 WT-MEK5 | NRP1-CendR mod | MEKK2 mut-MEK5 | MEKK3 PB1 HTS | MEKK2wt confirm | MEKK2mut-MEK5 | MEKK3-MEK5 inh
COc1ccc2c(c1)CC=C1C2CCC2(C)C(=O)C(=NO)CC12 (stereo not drawn) | 0 | nt | 12 | nt | nt | nt | nt | nt
Cc1ccc(NC(=O)CSc2n[nH]c(C)c2[N+](=O)[O-])cc1C | 4 | 104 | 16 | 0 | 131* | 100 | 2 | 100
O=C(CN1CCN(c2ncc(C(F)(F)F)cc2Cl)CC1)N1CCN(c2ncc(C(F)(F)F)cc2Cl)CC1 | 17 | 112 | -15 | 5 | 103 | nt | nt | nt
COCCn1c(SCC(=O)Nc2ccccc2)nc2c(oc3ccccc32)c1=O | -5 | 7.0*[inhibitor] | 5 | -46 | 4.0*[inhibitor] | 107 | -3 | 106
Cc1ccc(C)c(N2CCN(CCCNC(=O)Cn3cccc3C(=O)c3ccccc3)CC2)c1 | 5 | 176* | 7 | 45 | 111 | 129 | 13 | 104
COc1cccc(C(=O)NC(=S)Nc2ccc3c4c(cccc24)CC3)c1 | -19 | 108 | -6 | 11 | 107 | nt | nt | nt
Clc1ccccc1N1CCN(Cc2c[nH]c3ccccc23)CC1 | -20 | nt | 8 | nt | nt | nt | nt | nt
O=C(Nc1ccccn1)c1cccc(S(=O)(=O)N2CCCCC2)c1 | 20 | 99 | 4 | 0 | 99 | nt | nt | nt
O=C(CN1CCOCC1)Nc1ncc(Cc2cccc(Cl)c2)s1 | -11 | 109 | 1 | 0 | 152* | 105 | 3 | 106
C(=NNc1ccc2ccccc2n1)c1ccccn1 | 28 | nt | -7 | nt | nt | nt | nt | nt
Cc1cc(N2CCOCC2)n2nc(C)c(-c3ccccc3)c2n1 | 4 | 96 | 7 | 0 | 94 | nt | nt | nt
COc1ccc(-[n+]2c(C)cc(/C=C3\Sc4ccccc4N3C)cc2C)cc1 | -7 | 29*[inhibitor] | -172 | -5 | 71*[inhibitor] | 61 | -22 | 88
COC(=O)C1=NN(c2ccc(Cl)cc2)C2C(=O)N(c3ccccc3OC)C(=O)C12 (stereo not drawn) | 1 | 101 | 3 | -1 | 143* | 104 | -2 | 107
CCOCc1c(C(=O)NCC(c2ccco2)N2CCCC2)oc2ccccc12 (stereo not drawn) | 6 | nt | -10 | nt | nt | nt | nt | nt
CC(=O)Nc1ccc(/C(C)=N/NS(=O)(=O)c2ccccc2)cc1 | -28 | 107 | -6 | 0 | 128* | 108 | 5 | 106
NC(=O)C(c1ccccc1)c1ncc(C(F)(F)F)cc1Cl (stereo not drawn) | -13 | 93 | 1 | -2 | 96 | nt | nt | nt
